Data reported in PubChem BioAssay (NCATS).
Results filed as inconclusive are left out. Where a call stands in place of a potency, no number is given. Calls of active or inactive are those of the source. Calls follow the shape of the dose curve; as a rule, active = well fitted inhibition curve with a large enough effect; inconclusive = small, poorly fitted or top-dose-only effect; inactive = no such curve, though single readings can be large or run the other way.

Test: NS1 protein of Zika virus - qHTS assay to identify small molecule inhibitors in human HEK 293 cells (AID 1347053); also: nearly all actives have a fitted effect of over 55% in size
Settings: HEK293 ZIKV MR766 infection, NS1 TR-FRET, 24 h; series mostly up to 46.1 µM
Source text: National Center for Advancing Translational Sciences [NCATS]
Johns Hopkins University School of Medicine
The non-structural 1 (NS1) protein of zika virus is known to associate with the viral replication complex. This cell-based TR-FRET ZIKV NS-1 assay measures the increased NS-1 protein in human HEK 293 cells after a 24-hour Zika virus infection by a TR-FRET assay readout. A decrease in the Time-resolved fluorescence energy transfer (TR-FRET) signal in this assay by small molecule treatment indicates an inhibitory effect of the small molecule on the expression of Zika virus NS1 correlating with Zika virus replication.
HEK 293 cells were cultured in EMEM (ATCC, Cat. # 30-2003) medium with 10% fetal bovine serum (GE healthcare Life Sciences, Cat. # SH30071.03), and 1% Pen/Strep (Gibco, Cat. # 15140-122). Cells were seeded in the assay plate and incubated at 37 C with 5% CO2 for 20 hours. Compounds were added to cells and incubated for one hour before addition of ZIKV MR766 strain solution to cells (MOI = 0.5). After an incubation at 37 C for 24 hours, the reagent mixture of TR-FRET ZIKV NS1 assay using two anti-ZIKV NS1 antibodies was added to assay plates. The TR-FRET signals in assay plates were measured using an Envision plate reader (PerkinElmer). Data were normalized by using the cell-containing wells without ZIKV as a negative control (0% NS-1) and wells containing ZIKV infected cells as a positive control (100% NS-1 level).

Q: Which Potency does the source give for `COc1ccc(OC(=O)N(CC(=O)O)Cc2ccc(OCCc3nc(-c4ccccc4)oc3C)cc2)cc1` here?
A: inactive

Q: With `CCCCNc1ccc(C(=O)OCCN(CC)CC)cc1` as the compound, how does the Potency read?
A: inactive

Q: Which Potency does the source give for `COc1cc(S(N)(=O)=O)cc(C(=O)O)c1OC` here?
A: inactive

Q: For `Nc1ccc([N+](=O)[O-])c(C(F)(F)F)c1`, which Potency is on record?
A: inactive

Q: For `CCCCC(O)/C=C(C)/C=C/C=C/C(=O)N1CCCC1=O` (stereo not given), which Potency is on record?
A: inactive

Q: Which Potency does the source give for `CC1(C)O[C@@H]2C[C@H]3[C@@H]4C[C@H](F)C5=CC(=O)C=C[C@]5(C)[C@@]4(F)[C@@H](O)C[C@]3(C)[C@]2(C(=O)CO)O1` here?
A: inactive

Q: With `COCCc1ccccn1` as the compound, how does the Potency read?
A: inactive

Q: For `Cc1ncc([N+](=O)[O-])n1C`, which Potency is on record?
A: inactive

Q: For `CN(C)C(=O)CNC(=O)Cc1ccccc1`, which Potency is on record?
A: inactive

Q: For `C#Cc1ccc(-c2ccccc2F)cc1`, which Potency is on record?
A: inactive

Q: For `C[N+]1(C)CCC(OC(=O)C(O)(c2ccccc2)C2CCCC2)C1` (stereo not given), which Potency is on record?
A: inactive

Q: With `Cc1ccc(C(=O)Oc2ccc(C(O)CNC(C)(C)C)cc2OC(=O)c2ccc(C)cc2)cc1` (stereo not given) as the compound, how does the Potency read?
A: inactive

Q: Which Potency does the source give for `CC(C)(C)c1cc(C=O)cc(C(C)(C)C)c1O` here?
A: inactive

Q: Which Potency does the source give for `CN1CCCN(C(c2ccccc2)c2ccc(Cl)cc2)CC1` (stereo not given) here?
A: inactive

Q: With `O=C(O)c1ccccc1Nc1cc(Cl)ccc1C(=O)O` as the compound, how does the Potency read?
A: inactive

Q: For `NS(=O)(=O)c1ccc(N2CCCCS2(=O)=O)cc1`, which Potency is on record?
A: inactive

Q: For `CCC(=O)O[C@]1(C(=O)COC)[C@@H](C)C[C@H]2[C@@H]3CCC4=CC(=O)C=C[C@]4(C)C3(F)[C@@H](O)C[C@@]21C` (stereo not given in full), which Potency is on record?
A: inactive

Q: Which Potency does the source give for `Cc1cc(O)c2c(O)c3c(O)cccc3cc2c1` here?
A: inactive

Q: For `COC(=O)C1=C(C)NC(COC(N)=O)=C(C(=O)OC(C)C)C1c1cccc(Cl)c1Cl` (stereo not given), which Potency is on record?
A: inactive

Q: For `C/C(=C(/OCCOc1ccc(Cl)cc1)c1ccc(Cl)cc1Cl)n1ccnc1`, which Potency is on record?
A: inactive

Q: For `CO/N=C(/C(=O)N[C@@H]1C(=O)N2C(C(=O)O)=C(Cn3nnc(C)n3)CS[C@H]12)c1csc(N)n1`, which Potency is on record?
A: inactive

Q: Which Potency does the source give for `CCN(CC)CC(=O)Nc1c(C)cccc1C(=O)OC` here?
A: inactive

Q: For `Cc1coc2ccccc2c1=O`, which Potency is on record?
A: inactive

Q: For `Cc1cnc(NS(=O)(=O)c2ccc(N)cc2)nc1`, which Potency is on record?
A: inactive

Q: Which Potency does the source give for `Nc1ncnc2n[nH]c(Nc3ccc(F)cc3)c12` here?
A: inactive

Q: For `Cc1ccc(C(=O)C(=O)O)cc1C`, which Potency is on record?
A: inactive

Q: For `OCc1cccnc1`, which Potency is on record?
A: inactive

Q: With `CC1(C)OC(=O)Nc2ccc(Br)cc21` as the compound, how does the Potency read?
A: inactive

Q: For `Cc1nn(-c2ccccc2)c(C)c1/C=N/N1CCN(Cc2ccccc2)CC1`, which Potency is on record?
A: inactive

Q: Which Potency does the source give for `O=C(OCCN1CCOCC1)c1cccnc1Nc1cccc(C(F)(F)F)c1` here?
A: inactive

Q: With `Cc1c(N)cccc1C(F)(F)F` as the compound, how does the Potency read?
A: inactive

Q: Which Potency does the source give for `O=C1Nc2cc(Cl)ccc2Oc2ccccc21` here?
A: inactive

Q: Which Potency does the source give for `c1ccc2c(c1)CCc1ccccc1N2` here?
A: inactive

Q: For `CCOC(=O)O[C@]1(C(=O)OCCl)CC[C@H]2[C@@H]3CCC4=CC(=O)C=C[C@]4(C)[C@H]3[C@@H](O)C[C@@]21C`, which Potency is on record?
A: inactive

Q: With `CCOc1ccccc1OCC1CNCCO1` (stereo not given) as the compound, how does the Potency read?
A: inactive

Q: With `O=C(O)c1ccc(OCCN2CCCCC2)cc1` as the compound, how does the Potency read?
A: inactive

Q: For `CCN1CCCC1CN` (stereo not given), which Potency is on record?
A: inactive

Q: Which Potency does the source give for `CCN(CC)CCNC(=O)c1ccc(NS(C)(=O)=O)cc1` here?
A: inactive

Q: Which Potency does the source give for `Cc1cccc(C)c1NC(=O)c1cc(S(N)(=O)=O)c(Cl)cc1O` here?
A: inactive

Q: With `COc1cc(NS(=O)(=O)c2ccc(N)cc2)nc(C)n1` as the compound, how does the Potency read?
A: inactive
